In article PMC11006913:

How the values were obtained:
Test in all cases: PBM; 200 nM protein, PBS
Details in all cases: dsDNA, one strand shown
[1] = target: HESX1 (Homo sapiens, UniProt Q9UBX0 95-180, R165K)
[2] = target: SHOX (Homo sapiens, UniProt O15266 103-189)
[3] = target: ALX4 (Homo sapiens, UniProt Q9H161 200-286, Q225E)
[4] = target: HESX1 (Homo sapiens, UniProt Q9UBX0 95-180)
[5] = target: MSX2 (Homo sapiens, UniProt P35548 130-214, R199I)
[6] = target: ALX1 (Homo sapiens, UniProt Q15699 118-204, L144V)
[7] = target: ALX3 (Homo sapiens, UniProt O95076 139-225, N203Q)
[8] = target: SHOX (Homo sapiens, UniProt O15266 103-189, R173C)
[9] = target: ALX1 (Homo sapiens, UniProt Q15699 118-204, L144R)
[10] = target: ALX3 (Homo sapiens, UniProt O95076 139-225)
[11] = target: PROP1 (Homo sapiens, UniProt O75360 56-141)
[12] = target: HESX1 (Homo sapiens, UniProt Q9UBX0 95-180, R109Q)
[13] = target: PROP1 (Homo sapiens, UniProt O75360 56-141, R99H)
[14] = target: ALX3 (Homo sapiens, UniProt O95076 139-225, L168Q)
[15] = target: HESX1 (Homo sapiens, UniProt Q9UBX0 95-180, P111T)
[16] = target: ALX3 (Homo sapiens, UniProt O95076 139-225, L168V)
[17] = target: PROP1 (Homo sapiens, UniProt O75360 56-141, F88S)
[18] = target: HESX1 (Homo sapiens, UniProt Q9UBX0 95-180, F115L)
[19] = target: ALX1 (Homo sapiens, UniProt Q15699 118-204)
[20] = target: ALX3 (Homo sapiens, UniProt O95076 139-225, N203S)
Chain of ALX3 (Homo sapiens, UniProt O95076 139-225, N203S) (O95076 139-225 N203S): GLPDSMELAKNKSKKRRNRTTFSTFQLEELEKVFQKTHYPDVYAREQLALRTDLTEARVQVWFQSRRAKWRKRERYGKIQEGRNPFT

Chain of ALX1 (Homo sapiens, UniProt Q15699 118-204, L144V) (Q15699 118-204 L144V): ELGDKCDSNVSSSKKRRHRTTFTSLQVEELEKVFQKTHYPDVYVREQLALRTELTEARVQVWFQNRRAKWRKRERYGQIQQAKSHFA
Chain of ALX1 (Homo sapiens, UniProt Q15699 118-204) (Q15699 118-204): as the sequence (Q15699 118-204 L144V) above, with V27L counted along it
Chain of ALX3 (Homo sapiens, UniProt O95076 139-225) (O95076 139-225): as the sequence (O95076 139-225 N203S) above, with S65N counted along it
Chain of ALX3 (Homo sapiens, UniProt O95076 139-225, L168Q) (O95076 139-225 L168Q): as the sequence (O95076 139-225 N203S) above, with L30Q, S65N counted along it
Chain of ALX4 (Q9H161 200-286 Q225E): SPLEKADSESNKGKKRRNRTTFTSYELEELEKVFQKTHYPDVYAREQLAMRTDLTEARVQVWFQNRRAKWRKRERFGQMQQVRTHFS
Chain of HESX1 (Homo sapiens, UniProt Q9UBX0 95-180, R109Q) (Q9UBX0 95-180 R109Q): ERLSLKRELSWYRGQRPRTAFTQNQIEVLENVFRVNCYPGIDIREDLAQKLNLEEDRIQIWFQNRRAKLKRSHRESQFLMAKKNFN
Chain of PROP1 (Homo sapiens, UniProt O75360 56-141, R99H) (O75360 56-141 R99H): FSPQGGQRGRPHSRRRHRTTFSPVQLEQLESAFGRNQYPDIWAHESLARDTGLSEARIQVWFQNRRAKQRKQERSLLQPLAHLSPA
Chain of MSX2 (P35548 130-214 R199I): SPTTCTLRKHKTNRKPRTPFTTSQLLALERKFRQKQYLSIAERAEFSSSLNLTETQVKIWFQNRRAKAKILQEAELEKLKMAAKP
Chain of HESX1 (Homo sapiens, UniProt Q9UBX0 95-180) (Q9UBX0 95-180): as the sequence (Q9UBX0 95-180 R109Q) above, with Q15R counted along it
Chain of HESX1 (Homo sapiens, UniProt Q9UBX0 95-180, R165K) (Q9UBX0 95-180 R165K): as the sequence (Q9UBX0 95-180 R109Q) above, with Q15R, R71K counted along it
Chain of ALX3 (Homo sapiens, UniProt O95076 139-225, N203Q) (O95076 139-225 N203Q): as the sequence (O95076 139-225 N203S) above, with S65Q counted along it
Chain of SHOX (Homo sapiens, UniProt O15266 103-189) (O15266 103-189): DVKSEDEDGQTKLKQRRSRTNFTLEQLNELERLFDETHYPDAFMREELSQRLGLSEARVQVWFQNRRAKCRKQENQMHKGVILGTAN
Chain of ALX1 (Homo sapiens, UniProt Q15699 118-204, L144R) (Q15699 118-204 L144R): as the sequence (Q15699 118-204 L144V) above, with V27R counted along it
Chain of HESX1 (Homo sapiens, UniProt Q9UBX0 95-180, F115L) (Q9UBX0 95-180 F115L): as the sequence (Q9UBX0 95-180 R109Q) above, with Q15R, F21L counted along it
Chain of PROP1 (Homo sapiens, UniProt O75360 56-141) (O75360 56-141): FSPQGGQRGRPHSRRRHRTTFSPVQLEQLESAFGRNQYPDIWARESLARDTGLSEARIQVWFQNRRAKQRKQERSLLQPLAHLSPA
Chain of PROP1 (Homo sapiens, UniProt O75360 56-141, F88S) (O75360 56-141 F88S): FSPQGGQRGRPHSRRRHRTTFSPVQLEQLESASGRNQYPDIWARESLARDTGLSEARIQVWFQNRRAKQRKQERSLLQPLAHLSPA
Chain of HESX1 (Homo sapiens, UniProt Q9UBX0 95-180, P111T) (Q9UBX0 95-180 P111T): as the sequence (Q9UBX0 95-180 R109Q) above, with Q15R, P17T counted along it
Chain of ALX3 (Homo sapiens, UniProt O95076 139-225, L168V) (O95076 139-225 L168V): as the sequence (O95076 139-225 N203S) above, with L30V, S65N counted along it
Chain of SHOX (Homo sapiens, UniProt O15266 103-189, R173C) (O15266 103-189 R173C): as the sequence (O15266 103-189) above, with R71C counted along it

CCAATTAC
binding signal [1]: 12.8 upbm affinity estimate (log intensity, higher = more binding, comparable within an allelic series) | binding signal [2]: 12.2 upbm affinity estimate (log intensity, higher = more binding, comparable within an allelic series) | binding signal [3]: 13.1 upbm affinity estimate (log intensity, higher = more binding, comparable within an allelic series) | binding signal [4]: 12.9 upbm affinity estimate (log intensity, higher = more binding, comparable within an allelic series) | binding signal [5]: 12.8 upbm affinity estimate (log intensity, higher = more binding, comparable within an allelic series) | binding signal [6]: 11.8 upbm affinity estimate (log intensity, higher = more binding, comparable within an allelic series) | binding signal [7]: 8.39 upbm affinity estimate (log intensity, higher = more binding, comparable within an allelic series) | binding signal [8]: 9.4 upbm affinity estimate (log intensity, higher = more binding, comparable within an allelic series) | binding signal [9]: 11.4 upbm affinity estimate (log intensity, higher = more binding, comparable within an allelic series) | binding signal [10]: 12.5 upbm affinity estimate (log intensity, higher = more binding, comparable within an allelic series) | binding signal [11]: 11.5 upbm affinity estimate (log intensity, higher = more binding, comparable within an allelic series) | binding signal [12]: 9.36 upbm affinity estimate (log intensity, higher = more binding, comparable within an allelic series) | binding signal [13]: 11.7 upbm affinity estimate (log intensity, higher = more binding, comparable within an allelic series) | binding signal [14]: 10.6 upbm affinity estimate (log intensity, higher = more binding, comparable within an allelic series) | binding signal [15]: 11.3 upbm affinity estimate (log intensity, higher = more binding, comparable within an allelic series) | binding signal [16]: 9.97 upbm affinity estimate (log intensity, higher = more binding, comparable within an allelic series) | binding signal [17]: 7.57 upbm affinity estimate (log intensity, higher = more binding, comparable within an allelic series) | binding signal [18]: 7.75 upbm affinity estimate (log intensity, higher = more binding, comparable within an allelic series) | binding signal [19]: 12.5 upbm affinity estimate (log intensity, higher = more binding, comparable within an allelic series) | binding signal [20]: 8.51 upbm affinity estimate (log intensity, higher = more binding, comparable within an allelic series)

AATTAACG
binding signal [1]: 11.7 upbm affinity estimate (log intensity, higher = more binding, comparable within an allelic series) | binding signal [2]: 11.6 upbm affinity estimate (log intensity, higher = more binding, comparable within an allelic series) | binding signal [3]: 13 upbm affinity estimate (log intensity, higher = more binding, comparable within an allelic series) | binding signal [4]: 11.7 upbm affinity estimate (log intensity, higher = more binding, comparable within an allelic series) | binding signal [5]: 12.2 upbm affinity estimate (log intensity, higher = more binding, comparable within an allelic series) | binding signal [6]: 11.6 upbm affinity estimate (log intensity, higher = more binding, comparable within an allelic series) | binding signal [7]: 8.41 upbm affinity estimate (log intensity, higher = more binding, comparable within an allelic series) | binding signal [8]: 9.39 upbm affinity estimate (log intensity, higher = more binding, comparable within an allelic series) | binding signal [9]: 11.2 upbm affinity estimate (log intensity, higher = more binding, comparable within an allelic series) | binding signal [10]: 12.5 upbm affinity estimate (log intensity, higher = more binding, comparable within an allelic series) | binding signal [11]: 11.3 upbm affinity estimate (log intensity, higher = more binding, comparable within an allelic series) | binding signal [12]: 8.98 upbm affinity estimate (log intensity, higher = more binding, comparable within an allelic series) | binding signal [13]: 11.2 upbm affinity estimate (log intensity, higher = more binding, comparable within an allelic series) | binding signal [14]: 10.5 upbm affinity estimate (log intensity, higher = more binding, comparable within an allelic series) | binding signal [15]: 10.4 upbm affinity estimate (log intensity, higher = more binding, comparable within an allelic series) | binding signal [16]: 10.1 upbm affinity estimate (log intensity, higher = more binding, comparable within an allelic series) | binding signal [17]: 7.84 upbm affinity estimate (log intensity, higher = more binding, comparable within an allelic series) | binding signal [18]: 7.64 upbm affinity estimate (log intensity, higher = more binding, comparable within an allelic series) | binding signal [19]: 12.2 upbm affinity estimate (log intensity, higher = more binding, comparable within an allelic series) | binding signal [20]: 8.55 upbm affinity estimate (log intensity, higher = more binding, comparable within an allelic series)

AGGGACCG
binding signal [1]: 6.62 upbm affinity estimate (log intensity, higher = more binding, comparable within an allelic series) | binding signal [2]: 7.23 upbm affinity estimate (log intensity, higher = more binding, comparable within an allelic series) | binding signal [4]: 6.41 upbm affinity estimate (log intensity, higher = more binding, comparable within an allelic series) | binding signal [8]: 7.13 upbm affinity estimate (log intensity, higher = more binding, comparable within an allelic series) | binding signal [12]: 6.42 upbm affinity estimate (log intensity, higher = more binding, comparable within an allelic series) | binding signal [15]: 6.58 upbm affinity estimate (log intensity, higher = more binding, comparable within an allelic series) | binding signal [18]: 6.26 upbm affinity estimate (log intensity, higher = more binding, comparable within an allelic series)

AATTAGAT
binding signal [1]: 11.3 upbm affinity estimate (log intensity, higher = more binding, comparable within an allelic series) | binding signal [2]: 11.6 upbm affinity estimate (log intensity, higher = more binding, comparable within an allelic series) | binding signal [3]: 12.6 upbm affinity estimate (log intensity, higher = more binding, comparable within an allelic series) | binding signal [4]: 11.4 upbm affinity estimate (log intensity, higher = more binding, comparable within an allelic series) | binding signal [6]: 11.6 upbm affinity estimate (log intensity, higher = more binding, comparable within an allelic series) | binding signal [7]: 8.42 upbm affinity estimate (log intensity, higher = more binding, comparable within an allelic series) | binding signal [8]: 9.16 upbm affinity estimate (log intensity, higher = more binding, comparable within an allelic series) | binding signal [9]: 11.1 upbm affinity estimate (log intensity, higher = more binding, comparable within an allelic series) | binding signal [10]: 12.4 upbm affinity estimate (log intensity, higher = more binding, comparable within an allelic series) | binding signal [11]: 11.5 upbm affinity estimate (log intensity, higher = more binding, comparable within an allelic series) | binding signal [12]: 8.52 upbm affinity estimate (log intensity, higher = more binding, comparable within an allelic series) | binding signal [13]: 10.9 upbm affinity estimate (log intensity, higher = more binding, comparable within an allelic series) | binding signal [14]: 10.2 upbm affinity estimate (log intensity, higher = more binding, comparable within an allelic series) | binding signal [15]: 10.1 upbm affinity estimate (log intensity, higher = more binding, comparable within an allelic series) | binding signal [16]: 9.67 upbm affinity estimate (log intensity, higher = more binding, comparable within an allelic series) | binding signal [17]: 7.72 upbm affinity estimate (log intensity, higher = more binding, comparable within an allelic series) | binding signal [18]: 7.63 upbm affinity estimate (log intensity, higher = more binding, comparable within an allelic series) | binding signal [19]: 12.2 upbm affinity estimate (log intensity, higher = more binding, comparable within an allelic series) | binding signal [20]: 8.49 upbm affinity estimate (log intensity, higher = more binding, comparable within an allelic series)

AATTAAAT
binding signal [1]: 11.5 upbm affinity estimate (log intensity, higher = more binding, comparable within an allelic series) | binding signal [2]: 11.5 upbm affinity estimate (log intensity, higher = more binding, comparable within an allelic series) | binding signal [3]: 13.1 upbm affinity estimate (log intensity, higher = more binding, comparable within an allelic series) | binding signal [4]: 11.6 upbm affinity estimate (log intensity, higher = more binding, comparable within an allelic series) | binding signal [5]: 12.4 upbm affinity estimate (log intensity, higher = more binding, comparable within an allelic series) | binding signal [6]: 11.5 upbm affinity estimate (log intensity, higher = more binding, comparable within an allelic series) | binding signal [7]: 8.52 upbm affinity estimate (log intensity, higher = more binding, comparable within an allelic series) | binding signal [8]: 9.35 upbm affinity estimate (log intensity, higher = more binding, comparable within an allelic series) | binding signal [9]: 11.3 upbm affinity estimate (log intensity, higher = more binding, comparable within an allelic series) | binding signal [10]: 12.5 upbm affinity estimate (log intensity, higher = more binding, comparable within an allelic series) | binding signal [11]: 11.6 upbm affinity estimate (log intensity, higher = more binding, comparable within an allelic series) | binding signal [12]: 8.88 upbm affinity estimate (log intensity, higher = more binding, comparable within an allelic series) | binding signal [13]: 11.4 upbm affinity estimate (log intensity, higher = more binding, comparable within an allelic series) | binding signal [14]: 10.5 upbm affinity estimate (log intensity, higher = more binding, comparable within an allelic series) | binding signal [15]: 10.3 upbm affinity estimate (log intensity, higher = more binding, comparable within an allelic series) | binding signal [16]: 10.2 upbm affinity estimate (log intensity, higher = more binding, comparable within an allelic series) | binding signal [17]: 7.81 upbm affinity estimate (log intensity, higher = more binding, comparable within an allelic series) | binding signal [18]: 7.97 upbm affinity estimate (log intensity, higher = more binding, comparable within an allelic series) | binding signal [19]: 12.2 upbm affinity estimate (log intensity, higher = more binding, comparable within an allelic series) | binding signal [20]: 8.68 upbm affinity estimate (log intensity, higher = more binding, comparable within an allelic series)
